Source: PubChem BioAssay AID588591 (National Center for Advancing Translational Sciences (NCATS), 2011)
The whole screen tested about 390,000 compounds, of which about 4,700 (1.2%) were called active. About 4% were inconclusive and are not listed. The call rests on the fitted dose curve; in most records, active means well fitted inhibition curve with a large enough effect; inconclusive means small, poorly fitted or top-dose-only effect, or another doubt; inactive means no such curve, though single readings can be large or run the other way. The full list was thinned out, with actives kept by preference.

Molecular target: DNA polymerase eta (Homo sapiens) (UniProt Q9Y253)
Assay: qHTS for Inhibitors of Polymerase Eta
Conditions: recombinant Pol eta, fluorescent DNA replication assay; series mostly up to 114 µM
How it was run: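 Pol eta at 10 nM preincubated with compounds 15 min at room temperature; reaction started with fluorescent substrate (50 nM final) and read kinetically at 0 and 10 min.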
Potency means the concentration at half of the fitted maximal effect.

Sequence of DNA polymerase eta (Homo sapiens) (Q9Y253 whole entry, looked up): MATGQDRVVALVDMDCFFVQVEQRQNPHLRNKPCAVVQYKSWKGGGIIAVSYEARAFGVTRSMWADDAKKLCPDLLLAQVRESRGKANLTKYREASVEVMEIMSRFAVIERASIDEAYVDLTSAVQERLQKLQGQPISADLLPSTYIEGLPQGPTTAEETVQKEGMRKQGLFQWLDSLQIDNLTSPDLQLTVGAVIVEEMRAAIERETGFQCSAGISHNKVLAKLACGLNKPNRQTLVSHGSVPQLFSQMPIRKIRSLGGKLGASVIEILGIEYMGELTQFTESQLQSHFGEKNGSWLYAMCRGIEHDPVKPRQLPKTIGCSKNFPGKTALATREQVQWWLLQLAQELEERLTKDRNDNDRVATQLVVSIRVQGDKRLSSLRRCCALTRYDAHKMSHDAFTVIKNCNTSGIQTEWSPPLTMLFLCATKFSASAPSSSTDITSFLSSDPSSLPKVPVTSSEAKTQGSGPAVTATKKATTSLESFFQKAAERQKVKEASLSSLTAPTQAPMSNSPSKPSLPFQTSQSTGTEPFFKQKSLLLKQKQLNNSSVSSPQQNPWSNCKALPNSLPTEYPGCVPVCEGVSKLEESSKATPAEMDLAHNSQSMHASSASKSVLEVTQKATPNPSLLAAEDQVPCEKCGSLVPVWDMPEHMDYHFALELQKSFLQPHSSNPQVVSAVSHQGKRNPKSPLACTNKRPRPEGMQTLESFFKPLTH

Potency, inactive:
CCc1nnc2c3ccccc3nc(N3CCN(c4ccc(C)cc4C)CC3)n12
CCOc1cc(C2C(C(=O)OC)=C(C)NC3=C2C(=O)c2ccccc23)ccc1O (stereo not drawn)
Cc1ccc2nc(-c3ccc(O)cc3)c(Nc3ccc4c(c3)OCO4)n2c1
Cc1nc2nc(SCC(=O)NC3CCC(C)CC3)nn2c(C)c1Cc1ccccc1Cl (stereo not drawn)
COc1ccccc1OCCCn1c(-c2ccc(Cl)cc2)nc2ccccc2c1=O
COc1ccc(CCOC2OC(CO)C(OC(=O)/C=C/c3ccc(O)c(OC)c3)C(O[C@H]3O[C@@H](C)[C@H](O)[C@@H](O)[C@H]3O)C2O)cc1O (stereo partly drawn)
CCOc1ccc2nc(N3CCCC(C(=O)Nc4cc(C)ccc4C)C3)sc2c1 (stereo not drawn)
Cc1ccc2c(=O)c(C(=O)c3ccc(Cl)cc3)cn(CC(=O)NC3CCCCC3)c2n1
COc1ccc(Cl)cc1NC(=O)CCC(=O)c1ccc(C)cc1
COc1cccc(Nc2nc3ccccc3c3nncn23)c1
COc1ccc(N2CCN(C3CCCCC3NS(=O)(=O)c3ccccc3)CC2)cc1 (stereo not drawn)
O=C(CCc1cn(Cc2ccc(F)cc2)c2ccccc12)NC1CCCCC1
Cc1nc2ccn(Cc3cccnc3)c(=O)c2cc1C(=O)N1CCN(c2ccccc2F)CC1
O=c1cc2nc(-c3ccccc3)nc(SCCOc3ccc(Cl)cc3)n2[nH]1
COc1ccc(Cl)cc1-n1c(CCC(=O)O)ccc1-c1ccc(C)cc1
CCOc1ccc(Nc2oc(/C=C/c3ccc(F)cc3)nc2C#N)cc1
Cc1c(C(=O)N(C)C)sc2c1c(=O)n(-c1ccc(F)cc1)c(=O)n2CC(=O)N(C)c1ccccc1
O=C(c1ccc(Cl)cc1)n1nc(-c2cccnc2)nc1NCc1ccc(F)cc1
Cc1cc(OC(C)C(=O)Nc2ccc(S(=O)(=O)Nc3onc(C)c3C)cc2)cc(C)c1Cl (stereo not drawn)
Cc1ccc(CNC(=O)C2CCN(S(=O)(=O)c3ccc4nc5c(c(C(=O)O)c4c3)CC(C)CC5)CC2)cc1 (stereo not drawn)
COc1cccc(-n2c(=O)c3c(C)c(C(=O)N(C)C)sc3n(Cc3cccc(C)c3)c2=O)c1
CC1=C(C(=O)OCc2ccc(C)cc2)C(c2c(Cl)cccc2Cl)CC(=O)N1 (stereo not drawn)
CCOC(=O)c1ccc(NC(=O)CCS(=O)(=O)c2ccc3c(c2)oc(=O)n3C)cc1
COc1ccc(Nc2ncc(C(=O)Nc3cc(C)ccc3OC)c3ccccc23)cc1
CC(=O)Nc1ccc(NC(=O)c2cc3sccc3n2Cc2ccc(F)cc2)cc1
CC(C)c1ccc(C2C(C(=O)c3ccco3)=C(O)C(=O)N2CC2CCCO2)cc1 (stereo not drawn)
CC1CCN(c2nc3ccc(C(=O)N4CCN(c5ccccc5)CC4)cc3s2)CC1
CCCc1cc(=O)[nH]c(SCC(=O)Nc2ccc(C(=O)Nc3ccccc3OC)cc2)n1
CC1CCN(C(=O)COC(=O)CCC(=O)c2cccs2)CC1
COc1cccc(C(=O)Nc2ccc(-c3cc(C(F)(F)F)nn3-c3ccccc3)cc2)c1
O=C(Nc1ccc2nc(SCC(=O)N3CCCc4ccccc43)sc2c1)c1ccc(F)cc1
Cc1c(C)n2c(SCC(=O)N3CCCC3)nnc2[nH]c1=O
CCOC(=O)c1c(S(=O)(=O)N2CCCC(C(=O)NCc3cccc(C)c3)C2)c(C)n(C)c1C (stereo not drawn)
Cc1ccccc1-c1nc2cc(NC(=O)c3cccc(OCCC(C)C)c3)ccc2o1
COCCNC(=S)Nc1cc(S(=O)(=O)N2CCOCC2)ccc1N1CCCCC1
COc1ccc(S(=O)(=O)NCCSc2nnnn2-c2ccccc2)cc1
Cc1cccc(-c2nc(SCc3ccc(Br)cc3)n3[nH]c(=O)cc3n2)c1

Potency, active:
COC(=O)c1cnn2c(C(F)(F)F)cc(-c3ccco3)nc12 20 µM
COC1=C/C(=C/c2c(N)n3nc(CC(=O)N4CCOCC4)sc3nc2=O)C=CC1=O 44.7 µM
COc1ccccc1NC(=O)CN1C(=O)c2ccccc2Sc2ccc(C(=O)N3CCCC3)cc21 79.4 µM
O=C(O)CCn1cc(/C=C/C(=O)c2ccc(Cl)cc2)c(-c2cccc(Br)c2)n1 56.2 µM
C#Cc1ccc([C@@H]2C=C(C(=O)O)O[C@H](OCCCCO)C2)cc1 20 µM
O=C(CN1CCN(S(=O)(=O)/C=C/c2ccccc2)CC1)NC(=O)NCc1ccco1 79.4 µM
CS(=O)(=O)C1=NN2C(=N)/C(=C\c3ccc(OCCOc4ccccc4)cc3)C(=O)N=C2S1 44.7 µM
Cn1ccc(=Nc2ccc(NC(=O)c3ccc(N=c4ccn(C)c5ccc([N+](=O)[O-])cc45)cc3)cc2)cc1 5.62 µM
COc1ccc(C(=O)Nc2cccc(/C=C(/CCC(=O)O)c3nc4ccccc4s3)c2)cc1 39.8 µM
CC1(OC(=O)C2CCCC2)C(=O)C=C2C=C(c3ccc(C#N)cc3)OC=C2C1=O (stereo not drawn) 20 µM
NC1=CC(=O)C(=O)c2cccnc21 8.91 µM
